Assay [1] in a line: inhibitors of TNFa-induced NFkB p65 translocation, primary screen, imaging, HUVEC, MLSMR starter and 10KST1 sets (AID 438;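 active means inhibition above 20% together with a positive visual image hit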;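 further: compound added about 3h40 before a 20 min TNFalpha stimulation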;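 on inhibition: signal is the nuclear over cytoplasmic p65 intensity ratio per well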). Conditions: HUVEC TNFa-induced p65 nuclear translocation; cell count: measured here: nuclei count (cytotoxicity indicator), at 2.08 µM; inhibition: at 2 µM, stronger effect = higher value, 0% TNFa-plus-vehicle, 100% no-TNFa wells.
The nature of assay [2]: inhibitors of mutant huntingtin aggregation, primary screen, imaging, exon1htt(103Q)mCFP cells, high-content imaging (AID 483;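 active means visual image review flags a hit and inhibition of aggregation exceeds 20%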;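 further: compound exposure lasted 3 days before fixation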;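 on nuclei count: percent of the per-plate median nuclei count of sample wells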). As to conditions: exon1htt(103Q)mCFP cell line, aggregate imaging, at 2 µM; inhibition of aggregation: stronger effect = higher value; nuclei count: measured here: cell count, toxicity.
A short description of assay [3]: inhibitors of E-selectin induction by TNFa, primary screen, imaging, HUVEC, immunofluorescence, MLSMR starter and 10KST1 sets (AID 487;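 active means visually confirmed hit in the image check and inhibition above 20%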;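 on inhibition: signal is fraction of cell area covered by stained E-selectin grains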;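 on nuclei count: 100% = median nuclei count of all wells on the same plate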). Conditions: HUVEC TNFalpha-induced E-selectin immunofluorescence imaging, at 2 µM; inhibition: stronger effect = higher value; nuclei count: measured here: cell number, toxicity.
The target in assay [4] is Voltage-gated potassium channel subunit beta-2 (Rattus norvegicus) (UniProt P62483). Description: KvBeta enzyme negative modulators, primary screen, biochemical, NADPH fluorescence (AID 622;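 active means fluorescence slope higher than the sample average by over 3 SD, cut at about -0.22 in these data, passing the limit was not always enough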;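 further: slope of raw intensity against log time taken from 70 to 1610 s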). As to conditions: recombinant KvBeta, 4-cyanobenzaldehyde reduction, at 10 µM, stronger effect = higher value.
The target is the same in assay [5]. Description: KvBeta positive modulators, primary screen, biochemical, NADPH fluorescence (AID 623).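 Further: fluorescence intensity change per second fitted from 20 to 320 s.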 Conditions: Recombinant KvBeta, NADPH fluorescence decrease slope, 10 min; at 10 µM; stronger effect = lower value.
For assay [6], the target named is Alpha-2C adrenergic receptor (Homo sapiens) (UniProt P18825). Description: modulators of alpha2C/GIRK thallium flux, primary screen, cell-based, HEK293 alpha2C/GIRK1/2 (AID 624;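 active means fluorescence slope after compound addition differing from the mean of all screened samples at 99.7% confidence, in either direction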;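 further: slope of fluorescence ratio to pre-addition baseline per second over 15 to 24 s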). As to conditions: thallium flux BTC fluorescence, at 10 µM, actives lie on both sides.
The nature of assay [7]: inhibitors of Sendai virus-induced IRF3 signaling, primary screen, TLR/RLR signaling modifier project, cell-based, Sendai virus stimulus, luciferase, 10K MLSCN set (AID 602276;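 active means inhibition at or above 50% at 10 µM; inactive means inhibition below 50%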;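 further: firefly luciferase from ISG56 promoter only with Renilla not read in this screen; 0% = Sendai virus plus DMSO and 100% = medium plus DMSO without virus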). As to conditions: HEK293 RL24 IRF3 luciferase reporter, at 10 µM, stronger effect = higher value. In general terms: Reporter assays use an easily measured gene product as a stand-in for the process of interest.

A short description of assay [8]: inhibitors of poly I:C-induced TLR3 signaling, primary screen, cell-based, poly I:C stimulus, luciferase, 10K MLSCN set (AID 602277;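 active means inhibition of the reporter signal at or above 50%; inactive means inhibition below 50%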). Conditions: HEK293-TLR3 RL24 IRF3 luciferase reporter, at 10 µM, stronger effect = higher value.

Calls of active or inactive are those of the source.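 How the source made its calls, unless noted: active means NADPH fluorescence slope more negative than the mean of all samples by about 3 SD, 99.7% confidence; inactive means the rest.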

As usually defined, the inhibition is the drop in the measured response relative to a control, in per cent.

Alpha-2C adrenergic receptor (Homo sapiens), sequence (P18825 whole entry, looked up): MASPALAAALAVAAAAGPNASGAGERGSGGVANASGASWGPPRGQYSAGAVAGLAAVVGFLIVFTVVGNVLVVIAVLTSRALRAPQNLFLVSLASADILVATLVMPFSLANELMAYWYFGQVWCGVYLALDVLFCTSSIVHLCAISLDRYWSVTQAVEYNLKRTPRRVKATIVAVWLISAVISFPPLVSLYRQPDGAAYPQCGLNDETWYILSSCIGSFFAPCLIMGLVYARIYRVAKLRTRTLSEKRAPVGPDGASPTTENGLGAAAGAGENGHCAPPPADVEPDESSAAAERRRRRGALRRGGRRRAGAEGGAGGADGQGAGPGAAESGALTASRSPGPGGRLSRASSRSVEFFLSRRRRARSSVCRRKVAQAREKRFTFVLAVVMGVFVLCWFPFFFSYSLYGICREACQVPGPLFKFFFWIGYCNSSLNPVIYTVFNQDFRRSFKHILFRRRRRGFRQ
Voltage-gated potassium channel subunit beta-2 (Rattus norvegicus), sequence (P62483 whole entry, looked up): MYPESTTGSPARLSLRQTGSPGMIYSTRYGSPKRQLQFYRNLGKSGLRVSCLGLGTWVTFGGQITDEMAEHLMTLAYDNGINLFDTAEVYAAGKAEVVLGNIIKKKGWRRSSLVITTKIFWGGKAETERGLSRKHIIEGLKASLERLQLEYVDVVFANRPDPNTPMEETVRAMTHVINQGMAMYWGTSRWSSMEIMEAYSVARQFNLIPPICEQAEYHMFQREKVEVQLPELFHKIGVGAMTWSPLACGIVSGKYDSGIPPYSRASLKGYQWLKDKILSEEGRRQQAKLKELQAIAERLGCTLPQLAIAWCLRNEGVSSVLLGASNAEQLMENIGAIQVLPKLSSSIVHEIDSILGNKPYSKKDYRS

Regarding `O=C(Cn1nnc2ccccc2c1=O)NC1CCCc2ccccc21` (centres undefined), in assay [1], the cell count was found to be 485. Besides, the inhibition in assay [1] was -2.9% (inactive); in assay [3], 10.6% (inactive); in assay [7] it was 17% (inactive); in assay [8], 25% (inactive). Further, the inhibition of aggregation in assay [2] is -0.1% (inactive). The nuclei count worked out at 108% in assay [2] and 92.5% in assay [3]. For the same molecule, in assay [4], the fluorescence slope was -0.486 (inactive). The NADPH fluorescence slope in assay [5] is -1.6e-05 (inactive). In addition, in assay [6], the slope was 0.00524 (inactive).
With `COc1ccccc1CNC(=O)C1CCCN(S(=O)(=O)c2cccc3cccnc23)C1` (centres undefined), the cell count in assay [1] amounted to 783. In addition, the inhibition in assay [1] is -5.1% (inactive); in assay [3], -38.9% (inactive); in assay [7] it was 3.46% (inactive); in assay [8] it was 26.9% (inactive). The inhibition of aggregation in assay [2] is -33.4% (inactive). Moreover, the nuclei count in assay [2] is 102%; in assay [3] it was 108%. Besides, the fluorescence slope in assay [4] was -0.592 (inactive). Moreover, in assay [5], the NADPH fluorescence slope was -5.8e-05 (inactive). Moreover, the slope in assay [6] is 0.00706 (inactive).
Take `Cn1c(SCc2nc3ccccc3c(=O)[nH]2)nnc1-c1ccco1`: the cell count in assay [1] is 748. Besides, the inhibition in assay [1] is 0% (inactive); in assay [3], -141% (inactive); in assay [7] it was -0.0213% (inactive); in assay [8], 25.9% (inactive). For the same molecule, in assay [2], the inhibition of aggregation is 11.8% (inactive). In addition, the values for the nuclei count in assay [2] and in assay [3] were 104% and 131%, respectively. In addition, the fluorescence slope in assay [4] is -0.496 (inactive). Further, the NADPH fluorescence slope in assay [5] was -6.5e-06 (inactive). Moreover, the slope in assay [6] was 0.00622 (inactive).
As for `Cc1ccc(S(=O)(=O)Nc2nc3ccccc3nc2NCc2ccco2)cc1`, the cell count in assay [1] was determined as 686. Besides, the inhibition in assay [1] is 7.1% (inactive); in assay [3], -39.6% (inactive); in assay [7], -21.6% (inactive); in assay [8] it was -121% (inactive). Also, the inhibition of aggregation in assay [2] was -2% (inactive). For the same molecule, the nuclei count came out at 103% in assay [2] and 110% in assay [3]. Besides, the fluorescence slope in assay [4] was -0.376 (inactive). Also, the NADPH fluorescence slope in assay [5] is 6.7e-06 (inactive). Further, in assay [6], the slope is 0.00699 (inactive).
`CCN(CC)CCNC(=O)c1ccc(N2CCCCC2)c(NS(=O)(=O)c2ccc(C)cc2)c1`: the cell count in assay [1] was found to be 370. For the same molecule, the inhibition is 6.9% (inactive) in assay [1], -16% (inactive) in assay [3], 13.5% (inactive) in assay [7] and 13.1% (inactive) in assay [8]. In assay [2], the inhibition of aggregation is 1.6% (inactive). The nuclei count in assay [2] was 97.8%; in assay [3], 122%. The fluorescence slope in assay [4] was -0.557 (inactive). Also, the NADPH fluorescence slope in assay [5] was -3.5e-05 (inactive). For the same molecule, the slope in assay [6] was 0.00347 (inactive).
`c1cn(C23CC4CC(CC(C4)C2)C3)cn1`: the cell count in assay [1] was found to be 362. Besides, the inhibition in assay [1] was 0.8% (inactive); in assay [3], 45.7% (inactive); in assay [7], 11.8% (inactive); in assay [8], 16.7% (inactive). In addition, the inhibition of aggregation in assay [2] was -9.2% (inactive). The nuclei count in assay [2] was 108%; in assay [3], 110%. Besides, the fluorescence slope in assay [4] was -0.489 (inactive). For the same molecule, the NADPH fluorescence slope in assay [5] is -5.6e-05 (inactive). The slope in assay [6] was 0.00411 (inactive).
With `CCOC(=O)N1CCN(C(=O)CSc2nnc(Cc3ccccc3)o2)CC1`, the cell count in assay [1] was 645. The inhibition in assay [1] was -6.9% (inactive); in assay [3], -53.8% (inactive); in assay [7], 2.23% (inactive); in assay [8], 10.9% (inactive). The inhibition of aggregation in assay [2] is 10.1% (inactive). In addition, the values for the nuclei count in assay [2] and in assay [3] were 123% and 102%, respectively. The fluorescence slope in assay [4] was -0.525 (inactive). Besides, the NADPH fluorescence slope in assay [5] is -3.6e-05 (inactive). Also, the slope in assay [6] is 0.00629 (inactive).
As to `CCCOC(=O)c1[nH]c2c(c1C)C(=O)CC(c1cc(OC)c(OC)c(OC)c1)C2` (centres undefined), the cell count in assay [1] came out at 803. For the same molecule, the inhibition is 1.2% (inactive) in assay [1], -90.3% (inactive) in assay [3], 0.863% (inactive) in assay [7] and -18.2% (inactive) in assay [8]. For the same molecule, in assay [2], the inhibition of aggregation is 2.2% (inactive). The nuclei count in assay [2] amounted to 114%; in assay [3], 118%. For the same molecule, the fluorescence slope in assay [4] is -0.567 (inactive). The NADPH fluorescence slope in assay [5] was -2.6e-05 (inactive). The slope in assay [6] is 0.00599 (inactive).
Take `COc1cccc(C(=O)N2CCCC(c3nc(-c4cccs4)no3)C2)c1` (centres undefined): the cell count in assay [1] is 446. For the same molecule, the inhibition in assay [1] was -25.5% (inactive); in assay [3] it was 22.9% (inactive); in assay [7], 24.8% (inactive); in assay [8], -19.2% (inactive). Further, the inhibition of aggregation in assay [2] was 19.7% (inactive). In addition, the nuclei count in assay [2] stood at 74.5%; in assay [3], 95.9%. In assay [4], the fluorescence slope was -0.467 (inactive). The NADPH fluorescence slope in assay [5] was -3.3e-05 (inactive). In assay [6], the slope was 0.00563 (inactive).
With `O=C1Nc2ccccc2OC1CC(=O)N1CCCC1` (centres undefined), in assay [1], the cell count is 491. The inhibition in assay [1] is -6.6% (inactive); in assay [3], -105% (inactive); in assay [7], 6.75% (inactive); in assay [8], 28.5% (inactive). Moreover, the inhibition of aggregation in assay [2] was 44.6% (active). For the same molecule, the values for the nuclei count in assay [2] and in assay [3] were 80.1% and 115%, respectively. Moreover, in assay [4], the fluorescence slope is -0.522 (inactive). Besides, the NADPH fluorescence slope in assay [5] was -1.3e-05 (inactive). In addition, the slope in assay [6] is 0.00582 (inactive).
`COc1cccc(-c2nnc(NC(=O)Cc3cccs3)s2)c1`: the cell count in assay [1] turned out to be 710. In addition, the inhibition in assay [1] is -5% (inactive); in assay [3] it was 1.2% (inactive); in assay [7] it was 2.67% (inactive); in assay [8], -7.11% (inactive). The inhibition of aggregation in assay [2] was 22% (inactive). In addition, the nuclei count in assay [2] came to 79.8%; in assay [3], 92%. For the same molecule, the fluorescence slope in assay [4] was -0.452 (inactive). Besides, in assay [5], the NADPH fluorescence slope was -3e-05 (inactive). In addition, the slope in assay [6] was 0.00526 (inactive).
In the case of `CCOC(=O)Cc1csc(NC(=O)CN(C)S(=O)(=O)c2ccc3c(c2)CCC(=O)N3)n1`, the cell count in assay [1] is 585. Further, the inhibition was 12.6% (inactive) in assay [1], 40.4% (inactive) in assay [3], 25.7% (inactive) in assay [7] and 21.7% (inactive) in assay [8]. Further, in assay [2], the inhibition of aggregation was -126% (inactive). The nuclei count in assay [2] is 29.2%; in assay [3], 111%. The fluorescence slope in assay [4] is -0.521 (inactive). Also, in assay [5], the NADPH fluorescence slope is -3.1e-05 (inactive). For the same molecule, the slope in assay [6] is 0.00704 (inactive).
`Oc1ccccc1-c1cc(C(F)(F)C(F)F)[nH]n1`: in assay [1], the cell count stood at 337. In addition, the inhibition in assay [1] was -1% (inactive); in assay [3], 46.4% (inactive); in assay [7] it was -13.1% (inactive); in assay [8] it was -54.6% (inactive). Further, in assay [2], the inhibition of aggregation was 1.9% (inactive). The nuclei count in assay [2] is 105%; in assay [3] it was 106%. In assay [4], the fluorescence slope is -0.332 (inactive). Also, the NADPH fluorescence slope in assay [5] was -2e-05 (inactive). Moreover, the slope in assay [6] was 0.00606 (inactive).
On to `O=C(c1ccccc1Cl)N1CCc2ccccc2C1`, for which, in assay [1], the cell count is 645. The inhibition in assay [1] is -4.9% (inactive); in assay [3], -68.8% (inactive); in assay [7], -6.82% (inactive); in assay [8] it was -17% (inactive). Besides, in assay [2], the inhibition of aggregation is 17.3% (inactive). Also, the figures for the nuclei count in assay [2] and in assay [3] were 97.3% and 112%, respectively. Also, the fluorescence slope in assay [4] was -0.478 (inactive). For the same molecule, the NADPH fluorescence slope in assay [5] is -0.000194 (inactive). In addition, in assay [6], the slope was 0.00482 (inactive).
